Test results as given in PubChem BioAssay AID1159580 (chemical genetic matrix, 2015).
Screen size: about 5,500 compounds; about 2,000 (36%) were called active. Inconclusive results (about 18%) are left out. No stated cut-off is given here; in the data, active means normalized growth mostly below about 0.91 (no sharp cut-off); inconclusive means no clear call, values can overlap the other calls; inactive means mostly above about 0.92. The list shows a part of the results.

Experiment: chemical genetic growth profiling, strain panel (AID 1159580);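 further: tested at 20 µM; growth read once vehicle control cultures reached saturation at 30 °C; 1 = growth at the plate median or of vehicle wells; lower values mean less growth of the strain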
Conditions: growth OD

Measured: normalized growth

CC1(C)S[C@@H]2[C@H](NC(=O)C(C(=O)O)c3ccccc3)C(=O)N2[C@H]1C(=O)O (stereo partly drawn)
inactive: S. cerevisiae deletion strains, locus YJR075W, strain HOC1, hits give low values 0.987 | S. cerevisiae deletion strains, locus YKL009W, strain mrt4, hits give low values 0.971 | S. cerevisiae deletion strains, locus YKL068W, hits give low values 0.994 | S. cerevisiae deletion strains, locus YKL085W, strain MDH1 (second series), hits give low values 1 | S. cerevisiae deletion strains, locus YKL085W, strain MDH1, hits give low values 1 | S. cerevisiae deletion strains, locus YKL160W, strain elf1, hits give low values 1 | S. cerevisiae deletion strains, locus YKR001C, strain vps1, hits give low values 0.982 | S. cerevisiae deletion strains, locus YKR026C, strain gcn3, hits give low values 0.985 | S. cerevisiae deletion strains, locus YKR091W, strain srl3, hits give low values 0.975 | S. cerevisiae deletion strains, locus YLL001W, strain dnm1, hits give low values 0.932 | S. cerevisiae deletion strains, locus YLL026W, hits give low values 0.96 | S. cerevisiae deletion strains, locus YLL041C, strain sdh2, hits give low values 0.982 | S. cerevisiae deletion strains, locus YLR027C, strain aat2, hits give low values 0.976 | S. cerevisiae deletion strains, locus YLR039C, strain RIC1, hits give low values 0.989 | S. cerevisiae deletion strains, locus YLR058C, strain SHM2, hits give low values 0.989 | S. cerevisiae deletion strains, locus YLR102C, strain apc9, hits give low values 0.997 | S. cerevisiae deletion strains, locus YLR113W, strain HOG1, hits give low values 0.992 | S. cerevisiae deletion strains, locus YLR221C, strain rsa3, hits give low values 0.928 | S. cerevisiae deletion strains, locus YLR258W, strain gsy2, hits give low values 0.967 | S. cerevisiae deletion strains, locus YLR262C, strain YPT6 (second series), hits give low values 1 | S. cerevisiae deletion strains, locus YLR262C, strain YPT6, hits give low values 1 | S. cerevisiae deletion strains, locus YLR268W, strain sec22, hits give low values 0.987 | S. cerevisiae deletion strains, locus YLR320W, strain mms22, hits give low values 0.967 | S. cerevisiae deletion strains, locus YLR330W, strain CHS5, hits give low values 0.992 | S. cerevisiae deletion strains, locus YLR342W, strain FKS1 (second series), hits give low values 0.998 | S. cerevisiae deletion strains, locus YLR342W, strain FKS1, hits give low values 0.982 | S. cerevisiae deletion strains, locus YLR357W, strain rsc2, hits give low values 0.967 | S. cerevisiae deletion strains, locus YLR370C, strain arc18, hits give low values 0.926 | S. cerevisiae deletion strains, locus YLR371W, strain rom2, hits give low values 0.988 | S. cerevisiae deletion strains, locus YLR384C, strain iki3, hits give low values 0.969 | S. cerevisiae deletion strains, locus YLR418C, strain cdc73, hits give low values 0.984 | S. cerevisiae deletion strains, locus YML016C, strain PPZ1, hits give low values 0.99 | S. cerevisiae deletion strains, locus YML032C, strain rad52, hits give low values 0.981 | S. cerevisiae deletion strains, locus YML120C, strain ndi1, hits give low values 0.946 | S. cerevisiae deletion strains, locus YML124C, strain tub3, hits give low values 1 | S. cerevisiae deletion strains, locus YMR058W, strain fet3, hits give low values 0.971 | S. cerevisiae deletion strains, locus YMR078C, strain ctf18, hits give low values 0.985 | S. cerevisiae deletion strains, locus YMR125W, strain sto1, hits give low values 0.956 | S. cerevisiae deletion strains, locus YMR129W, hits give low values 1 | S. cerevisiae deletion strains, locus YMR205C, strain PFK2, hits give low values 0.98 | S. cerevisiae deletion strains, locus YMR223W, strain ubp8, hits give low values 0.987 | S. cerevisiae deletion strains, locus YMR231W, strain pep5, hits give low values 0.988 | S. cerevisiae deletion strains, locus YMR307W, strain GAS1, hits give low values 0.917 | S. cerevisiae deletion strains, locus YNL067W, strain RPL9B, hits give low values 1 | S. cerevisiae deletion strains, locus YNL071W, strain lat1, hits give low values 0.995 | S. cerevisiae deletion strains, locus YNL153C, strain GIM3, hits give low values 0.989 | S. cerevisiae deletion strains, locus YNL183C, strain NPR1, hits give low values 0.94 | S. cerevisiae deletion strains, locus YNL209W, strain ssb2, hits give low values 0.969 | S. cerevisiae deletion strains, locus YNL233W, strain BNI4, hits give low values 0.975 | S. cerevisiae deletion strains, locus YNL248C, strain rpa49, hits give low values 1.02 | S. cerevisiae deletion strains, locus YNL250W, strain rad50, hits give low values 0.975 | S. cerevisiae deletion strains, locus YNL271C, strain bni1, hits give low values 0.984 | S. cerevisiae deletion strains, locus YNL298W, strain CLA4, hits give low values 0.99 | S. cerevisiae deletion strains, locus YNL307C, strain MCK1, hits give low values 0.992 | S. cerevisiae deletion strains, locus YNL322C, strain KRE1 (second series), hits give low values 0.971 | S. cerevisiae deletion strains, locus YNL322C, strain KRE1, hits give low values 0.997 | S. cerevisiae deletion strains, locus YNR049C, strain mso1, hits give low values 0.962 | S. cerevisiae deletion strains, locus YNR052C, strain pop2, hits give low values 0.983 | S. cerevisiae deletion strains, locus YOL006C, strain TOP1, hits give low values 0.985 | S. cerevisiae deletion strains, locus YOL012C, strain htz1 1.06 | S. cerevisiae deletion strains, locus YOL147C, strain pex11, hits give low values 0.982 | S. cerevisiae deletion strains, locus YOR001W, strain rrp6, hits give low values 1 | S. cerevisiae deletion strains, locus YOR061W, strain CKA2, hits give low values 0.994 | S. cerevisiae deletion strains, locus YOR069W, strain VPS5, hits give low values 0.991 | S. cerevisiae deletion strains, locus YOR070C, strain gyp1, hits give low values 0.972 | S. cerevisiae deletion strains, locus YOR080W, strain dia2, hits give low values 0.972 | S. cerevisiae deletion strains, locus YOR083W, strain WHI5, hits give low values 0.994 | S. cerevisiae deletion strains, locus YOR106W, strain vam3, hits give low values 0.993 | S. cerevisiae deletion strains, locus YOR136W, strain idh2, hits give low values 0.98 | S. cerevisiae deletion strains, locus YOR144C, strain elg1, hits give low values 0.983 | S. cerevisiae deletion strains, locus YOR184W, strain ser1, hits give low values 0.978 | S. cerevisiae deletion strains, locus YOR231W, strain MKK1, hits give low values 1.04 | S. cerevisiae deletion strains, locus YOR265W, strain rbl2, hits give low values 0.964 | S. cerevisiae deletion strains, locus YOR270C, strain vph1, hits give low values 0.978 | S. cerevisiae deletion strains, locus YOR290C, strain snf2, hits give low values 0.961 | S. cerevisiae deletion strains, locus YOR316C, strain cot1, hits give low values 0.981 | S. cerevisiae deletion strains, locus YPL051W, strain arl3, hits give low values 0.992 | S. cerevisiae deletion strains, locus YPL078C, strain atp4, hits give low values 1.01 | S. cerevisiae deletion strains, locus YPL106C, strain sse1, hits give low values 0.937 | S. cerevisiae deletion strains, locus YPL240C, strain hsp82, hits give low values 0.971 | S. cerevisiae deletion strains, locus YPL241C, strain CIN2, hits give low values 0.997 | S. cerevisiae deletion strains, locus YPL256C, strain CLN2, hits give low values 1.03 | S. cerevisiae deletion strains, locus YPR119W, strain clb2, hits give low values 0.991 | S. cerevisiae deletion strains, locus YPR141C, strain kar3, hits give low values 0.977 | S. cerevisiae deletion strains, locus YPR163C, strain tif3, hits give low values 0.989 | S. cerevisiae deletion strains, locus YPR167C, strain met16, hits give low values 0.99 | S. cerevisiae deletion strains, strain wtn01, hits give low values 0.984 | S. cerevisiae strains, strain wild type, hits give low values 0.999
